This passage reports Potency results from PubChem BioAssay (Tox21).

SMILES strings stand for the structures. Values joined by “and” are separate entries in the source; they are usually repeats but may differ in a detail not shown here. Identical values can stand only once. Inconclusive results are not listed. A call without a number means that no potency is given here. Some compounds were tested as several samples or in several runs, with calls that do not always agree. Active and inactive are the calls of the source. Calls follow the shape of the dose curve; as a rule, active = well fitted cell-killing curve with a large enough effect in the repeat runs; inconclusive = weak or mixed curves, or effect the other way; inactive = no such curve, though single readings can be large or run the other way.
Potency is read from the fitted curve at half-maximal effect.

The nature of this experiment: qHTS assay to identify small molecule agonists of the vitamin D receptor (VDR) signaling pathway - cell viability counter screen (AID 743224). Also: nearly all actives have a fitted effect of over 50% in size. As to conditions: VDR-bla HEK293T viability, CellTiter-Glo luminescence, 16 h; series mostly up to 62.6 µM. An excerpt:
U.S. Tox21 Program National Center for Advancing Translational Sciences [NCATS] NIH Chemical Genomics Center [NCGC] U.S. Environmental Protection Agency [EPA] National Institutes of Environmental Health Sciences [NIEHS] National Toxicology Program [NTP] U.S. Food and Drug Administration [FDA] Tox21 Assay Overview: The vitamin D receptor (VDR), a member of nuclear hormone receptor superfamily, plays a critical role in calcium homeostasis and bone metabolism. It is also involved in cell differentiation and growth, and thrombogenicity. […] The cytotoxicity of the Tox21 compound library against the VDR-bla cell line was tested in parallel by measuring the cell viability using CellTiter-Glo assay (Promega, Madison, WI) in the same wells.
Tox21 Assay Protocol Summary: VDR-bla cells were dispensed at 2,000 cells/6 uL/well into black wall/clear-bottom 1536-well plates using a Multidrop Combi (Thermo Fisher Scientific, Waltham, MA) dispenser. After the assay plates were incubated at a 37C and 5% CO2 for 4 h, 23 nL of compounds dissolved in DMSO, positive controls or DMSO only was transferred to the assay plate by a Pintool station (Kalypsys, San Diego, CA). The plates were incubated at 37C and 5% CO2 for 16 h. After 1 uL of LiveBLAzerTM B/G FRET substrate was added using a Bioraptr Flying Reagent Dispenser (FRD) workstation (Beckman Coulter, Indianapolis, IN, USA), the plates were incubated at room temperature for 2 h, and fluorescence intensity was measured by an Envision plate reader (PerkinElmer, Shelton, CT). For cell viability readout that measures cytotoxicity, 3 ul/well of CellTiter-Glo reagent was added into the assay plates using a FRD. After 30 min incubation at room temperature, the luminescence intensity in the plates was measured using a ViewLux (PerkinElmer) plate reader.
For the compound `c1c[nH]cn1`, the Potency entry was “inactive”.
In the case of `O=C(O)CCCCCCCCCCC(=O)O`, the Potency entry was “inactive”.
Take `OCc1cccnc1`: the Potency result is “inactive”.
Then `CCCCC(CC)COC(=O)C(C#N)=C(c1ccccc1)c1ccccc1` (stereo not given), with “inactive”.
In the case of `CC(C)(C)[C@@H](O)[C@@H](Cc1ccc(Cl)cc1)n1cncn1` it was “inactive”; in that of `CCCCCC1=CCCC1=O`, “inactive”.
In the case of `O=C1CCC(N2C(=O)c3ccccc3C2=O)C(=O)N1` (stereo not given) it was “inactive”.
`CCCCCCCCCC`: the Potency entry was “inactive”.
In the case of `O=C=NCCCCCCN=C=O` it was “inactive”; in that of `O=C(O)c1cc(C(=O)O)cc(S(=O)(=O)O)c1`, “inactive”.
As to `C/C=C1/CC2C=CC1C2` (stereo not given), the Potency result is “inactive”.
With `C=CCNC(N)=S`, the Potency entry was “inactive”.
On to `CCCCCCCC(=O)OC`, for which the Potency entry is “inactive”.
Then `C[Si](O[Si](C)(C)C)O[Si](C)(C)C`, with “inactive”.
With `CCCCCCCCCCCCOCCO`, the Potency result was “inactive”.
In the case of `Nc1cc([N+](=O)[O-])ccc1O` it was “inactive”; in that of `Cc1cnc(C(=O)NCCc2ccc(S(=O)(=O)NC(=O)NC3CCCCC3)cc2)cn1`, “inactive”; in that of `CC[C@H](C)C(=O)O[C@H]1C[C@@H](C)C=C2C=C[C@H](C)[C@H](CC[C@@H]3C[C@@H](O)CC(=O)O3)[C@H]21`, “inactive”.
On to `CC(=O)Nc1ccccc1`, for which the Potency result was “inactive”.
In the case of `CC(C)CC(=O)CC(C)C` it was “inactive”; in that of `CCCCCCCCCCCCc1ccccc1`, “inactive”; in that of `O=c1[nH]c(=O)n([C@H]2CCCO2)cc1F`, “inactive”.
Then `O=C(O)c1ccccc1C(c1ccc(O)cc1)c1ccc(O)cc1`, with “inactive”.
Consider `O=C(O)c1cc(=O)c2c(OCC(O)COc3cccc4oc(C(=O)O)cc(=O)c34)cccc2o1`, for which the Potency result is “inactive”.
In the case of `CC(=O)c1ccccc1`, the Potency result was “inactive”.
For `CCCCCOC(C)=O`, the Potency result is “inactive and 49 µM (active)”.
Then `COc1ccc2cc([C@H](C)C(=O)O)ccc2c1`, with “inactive”.
Then `COc1cc(Cc2cnc(N)nc2N)cc(OC)c1OC`, with “inactive”.
Then `CC(=O)OCC(=O)[C@@]12N=C(C)O[C@@H]1C[C@H]1[C@@H]3CCC4=CC(=O)C=C[C@]4(C)[C@H]3[C@@H](O)C[C@@]12C`, with “inactive”; and `O=C(O)CCCC[C@@H]1SC[C@@H]2NC(=O)N[C@@H]21`, with “inactive”.
As to `CC1=CC(=O)NS(=O)(=O)O1`, the Potency entry is “inactive”.
Then `CN(C)CCCN`, with “inactive”; and `O=C(O)c1cc(O)c(O)c(O)c1`, with “inactive”.
In the case of `CN(C)CCC(c1ccc(Cl)cc1)c1ccccn1` (stereo not given), the Potency result was “inactive”.
In the case of `COCCCOc1ccnc(CS(=O)c2nc3ccccc3[nH]2)c1C` (stereo not given) it was “inactive”; in that of `c1ccc2c(c1)ccc1ccccc12`, “inactive”.
As for `CCc1cccc(C)c1N`, the Potency result was “inactive”.
For `CCCCC(CC)COC(=O)CCCCC(=O)OCC(CC)CCCC` (stereo not given), the Potency result was “inactive”.
As for `C[C@H]1C[C@@H]2[C@H]([C@@H](O)C[C@@]3(C)[C@H]2CC[C@]3(O)C(=O)CO)[C@@]2(C)C=CC(=O)C=C12`, the Potency result is “inactive”.
In the case of `Cc1cc(C)c(C)cc1C` it was “inactive”.
